± gives the uncertainty stated by the source.

In this experiment the test system is HEK293T-Rex ERSE-FLuc. Kind of experiment: ERSE-FLuc reporter activation, triplicate confirmation, relative to 500 nM thapsigargin (% of thapsigargin); higher = stronger ATF6/ERSE reporter activation. The note with it: 6.8 µM; 18 h; screen: confirmation. Here is the method: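 HEK293T-Rex cells stably expressing the ERSE-firefly luciferase (BiP promoter, ATF6-preferring) or XBP1-splicing Renilla luciferase (IRE1/XBP1s) reporter, 1536-well plates, compound at 6.8 µM for 18 hr at 37 °C; luminescence read […] and expressed as % activation = 100*(compound - median DMSO)/(median 500 nM thapsigargin - median DMSO). Primary screen was single-pass; confirmation screen in triplicate (mean ± SD).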
`Nc1ccc2nc(/C=C/c3ccccc3)[nH]c2c1` yielded an ERSE-FLuc reporter activation of 36.7 ± 5.2.
Consider `N#Cc1c(NC(=O)c2ccc(Br)cc2)sc2c1CCCC2`, for which the ERSE-FLuc reporter activation stood at 27.3 ± 5.2.
Regarding `NC(=O)c1c(NC(=O)/C=C/c2ccccc2)sc2c1CCCCC2`, the ERSE-FLuc reporter activation was found to be 28.9 ± 2.4.
`O=C1/C(=C/c2ccc(O)c(O)c2)SC(=S)N1c1ccc(O)cc1`: the ERSE-FLuc reporter activation amounted to 30.5 ± 8.2.
`O=C(/C=C/c1ccco1)Nc1ccc(Br)cc1Cl` showed an ERSE-FLuc reporter activation of 25.5 ± 1.6.
The same measure for `O=C(NC(c1ccccc1)c1ccccc1)c1csc(-c2cnccn2)n1`: 30.5 ± 7.8.
In turn, `O=C(N/N=C/c1ccc(Cl)cc1Cl)c1ccc(O)c(O)c1` yielded an ERSE-FLuc reporter activation of 25.8 ± 6.1.
In turn, `N#C/C(=C/c1ccc(O)c(O)c1)c1nc2ccccc2[nH]1` gave an ERSE-FLuc reporter activation of 29.7 ± 1.1.
The same measure for `COc1ccc2oc(=Nc3cc(F)ccc3F)c(C(N)=O)cc2c1`: 25.3 ± 4.6; for `O=C1N/C(=C/c2ccc(O)cc2)C(=O)N1c1ccccc1`: 66.4 ± 15.
Turning to `N/C(=N\N=C\c1ccc(O)c(O)c1)c1nonc1N`, the ERSE-FLuc reporter activation was 71.1 ± 7.1.
In the case of `O=c1/c(=C/c2ccc(O)c(O)c2)sc2nc3ccccc3n12`, the ERSE-FLuc reporter activation turned out to be 37.5 ± 3.7.
The same measure for `COc1ccc2[nH]c3c(N4CCCCC4)ncnc3c2c1`: 28.3 ± 2.6.
Take `Cc1ccc(O)c(NC(=O)CN(C)S(=O)(=O)c2ccc(Cl)cc2)c1`: the ERSE-FLuc reporter activation came to 29.8 ± 0.59.
Compound `CCOc1ccc(/C=C(\C#N)c2[nH]nc(N)c2C#N)cc1OCC` registered an ERSE-FLuc reporter activation of 26.7 ± 5.5.
On to `Oc1ccc(-c2csc(-c3ccccc3)n2)cc1O`, for which the ERSE-FLuc reporter activation came to 61.5 ± 5.1.
Take `O=C1/C(=C/c2ccc(O)c(O)c2)Oc2cc(O)ccc21`: the ERSE-FLuc reporter activation amounted to 26.9 ± 5.9.
In the case of `Cc1ccc2nc(NC(=O)c3cccc4ccccc34)sc2c1`, the ERSE-FLuc reporter activation was determined as 43.1 ± 7.8.
`Cc1ccc(O)c(NC(=O)c2cc(C(C)C)on2)c1` returned an ERSE-FLuc reporter activation of 44.6 ± 1.3.
As for `Oc1cccc(/C=N/Nc2ccc(Cl)nn2)c1O`, the ERSE-FLuc reporter activation came to 35 ± 6.
As for `Oc1ccc(/C=N/Nc2cccc(Cl)n2)c(O)c1`, the ERSE-FLuc reporter activation was 31 ± 7.1.
With `Cc1ccc(/C=C(\C#N)C(=O)Nc2cccc(Cl)c2)o1`, the ERSE-FLuc reporter activation turned out to be 26.2 ± 10.
With `O=C(NC1CCCC1)c1cc(-c2cccs2)on1`, the ERSE-FLuc reporter activation was found to be 25.7 ± 2.1.
In the case of `O=C(Nc1nc2c(s1)CCCC2)c1cccc2ccccc12`, the ERSE-FLuc reporter activation is 33.8 ± 2.4.
For the compound `Cc1ccccc1NC(=O)c1sc2nc(N)c(C#N)c(-c3ccc(C(C)C)cc3)c2c1N`, the ERSE-FLuc reporter activation amounted to 36.7 ± 3.3.
`Cc1ccc(O)c(N/C=C/C(=O)c2cccs2)c1` returned an ERSE-FLuc reporter activation of 62.1 ± 12.
With `O=[N+]([O-])c1ccccc1NC(=S)N/N=C/c1ccc(O)c(O)c1`, the ERSE-FLuc reporter activation came out at 33.2 ± 4.3.
The result for `O=C(Nc1ccc(O)cc1)c1ccc2ccccc2c1` reads 28.3 ± 11.
With `COc1cccc(Nc2nc(-c3ccc(OC)c(F)c3)cs2)c1`, the ERSE-FLuc reporter activation came out at 25.2 ± 4.3.
In turn, `Cc1ccc(/C=N/NC(=O)c2cccc(F)c2)cc1` came in with an ERSE-FLuc reporter activation of 27.1 ± 7.8.
For the compound `Nc1ccc2sc(-c3cc(Cl)c(N)c(Cl)c3)nc2c1`, the ERSE-FLuc reporter activation amounted to 30.8 ± 2.4.
The compound `COc1ccc(-c2csc(N(CC3CCCO3)C(=O)CCl)n2)cc1` (stereo not given) showed an ERSE-FLuc reporter activation of 25.3 ± 4.3.
Compound `CC(C)c1ccc(NC(=O)/C=C/c2ccco2)cc1` returned an ERSE-FLuc reporter activation of 26.6 ± 5.9.
In turn, `NN1C(=O)/C(=C/c2ccc(O)c(O)c2)SC1=S` gave an ERSE-FLuc reporter activation of 38.3 ± 1.
In the case of `CCN1C(=O)/C(=C\c2ccc(O)cc2O)SC1=S`, the ERSE-FLuc reporter activation is 36.3 ± 8.3.
`COc1cn(-c2ccc(F)cc2)nc1C(=O)Nc1ccccc1SC` returned an ERSE-FLuc reporter activation of 62.7 ± 4.5.
Compound `COCCNC(=O)c1cc(-c2cccs2)on1` registered an ERSE-FLuc reporter activation of 27.4 ± 2.4.
The compound `O=C(N/N=C/c1ccc(Cl)cc1)c1n[nH]c2c1CCCC2` yielded an ERSE-FLuc reporter activation of 42 ± 8.6.
On to `CN(C)c1ccc(/C=C(/C#N)C(=O)Nc2ccc(O)cc2)cc1`, for which the ERSE-FLuc reporter activation was 33.3 ± 5.
In the case of `CCCCNNC(=O)c1ccc(Br)cc1`, the ERSE-FLuc reporter activation is 60.9 ± 6.

For the origin of these results see the supplement of paper PMC4954754.
